Experimental findings from PubChem BioAssay (EPA / NIEHS) are described below.

Active and inactive are the calls of the source. Rule for the calls: active = hit-call score of the fitted dose curve at least 0.9, where 1 is the maximum; inactive = score below 0.9.

By AC50 is commonly meant the midpoint of the concentration-response curve, whichever way the signal moves.

Assay [1] concerns the target CCAAT/enhancer-binding protein beta (Homo sapiens) (UniProt P17676). The experiment in a line: ATG_C_EBP_CIS: Attagene CIS-FACTORIAL HepG2 Assay for human CCAAT/Enhancer Binding Protein (C/EBP) beta (AID 2282927). Conditions: HepG2 Attagene cis-factorial transcription factor reporter; actives raise or lower the signal. The method in brief:
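HepG2 transiently transfected with multiplexed reporter units under cis-regulatory promoters reporting endogenous C/EBPb activity. After 24 h exposure, reporter mRNA assayed by RT-PCR, fluorescent labelling, HpaI digestion and capillary electrophoresis; bidirectional fitting versus DMSO.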

Assay [2] can be described thus: ATG_DR4_LXR_CIS: Attagene CIS-FACTORIAL HepG2 Assay for human Liver X Receptor (LXR), DR4 submotif (AID 2282929). Conditions: HepG2 Attagene DR4 cis-reporter, mRNA transcription; actives raise or lower the signal. The method in brief: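 Total RNA from 24 h-treated, MRTU-transfected HepG2 cells underwent reverse transcription, PCR, fluorescent primer extension and restriction digestion before capillary electrophoresis. Both increases and decreases in reporter signal were fitted against DMSO.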

The nature of assay [3]: ATG_AP_2_CIS: Attagene CIS-FACTORIAL HepG2 Assay for human Activator Protein 2 (AP-2) (AID 2282932). The following applies: HepG2 AP-2 cis-reporter, Attagene transcription factor profiling; actives raise or lower the signal. Summed up: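 Liver-derived HepG2 line, cis-reporter system measuring endogenous factors; 24 h dosing; reporter mRNA detected by fluorescent RT-PCR and capillary electrophoresis.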

Assay [4] deals with Transcription factor E2F1 (Homo sapiens) (UniProt Q01094). The experiment in a line: ATG_E2F_CIS: Attagene CIS-FACTORIAL HepG2 Assay for human E2F Transcription Factor 1 (AID 2282935). The following applies: HepG2 Attagene cis-reporter, E2F reporter RNA transcripts; actives raise or lower the signal. The method in brief:
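Liver-derived HepG2 cells expressing transfected promoter-driven reporter units received test chemical for 24 hours. Signal gains or losses were fitted bidirectionally against DMSO.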

Assay [5] in a line: ATG_E_Box_CIS: Attagene CIS-FACTORIAL HepG2 Assay for human Enhancer Box (E-box) (AID 2282936). Conditions: HepG2 E-box cis-reporter transcription, actives raise or lower the signal. Summed up:
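In this cell-based setup, HepG2 cells bearing transfected promoter-driven reporter units were exposed to chemicals for 24 h; reporter transcripts were amplified, 6-FAM-labelled, cut with HpaI and sized by capillary electrophoresis.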

A short description of assay [6]: ATG_M_19_CIS: Attagene CIS-FACTORIAL HepG2 Assay for M19 Transcription Factor (Internal Marker) (AID 2282939). Conditions: HepG2 Attagene CIS-FACTORIAL M19 internal marker reporter; actives raise or lower the signal. The method in brief:
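Chemical-treated HepG2 (24 h) with MRTU constructs; reporter transcripts detected by fluorescent RT-PCR fragment analysis on capillary electrophoresis. Internal background marker, DMSO as baseline.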

Assay [7] can be described thus: ATG_GLI_CIS: Attagene CIS-FACTORIAL HepG2 Assay for human Zinc Finger Protein GLI1 (AID 2282945). The following applies: HepG2, Attagene cis-factorial reporter mRNA, GLI element; actives raise or lower the signal. The method in brief: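 Transiently transfected HepG2 cells report endogenous transcription factor activity via cis-element-driven reporter units. After 24 h compound exposure, reporter mRNA was measured by RT-PCR with capillary electrophoresis; bidirectional fitting against DMSO baseline.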

Assay [8] can be described thus: ATG_ISRE_CIS: Attagene CIS-FACTORIAL HepG2 Assay for human Interferon Regulatory Factor 1 (IRF1) binding to an Interferon-Stimulated Response Element (ISRE) (AID 2282948). The following applies: HepG2 ISRE cis-reporter (Attagene), mRNA transcription readout; actives raise or lower the signal. Summed up: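 Endogenous transcription factor activity read as reporter transcript abundance via RT-PCR and capillary electrophoresis. HepG2 cells transiently transfected, 24 h chemical exposure. Gain or loss fitted against DMSO baseline.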

Assay [9] can be described thus: ATG_M_32_CIS: Attagene CIS-FACTORIAL HepG2 Assay for M32 Transcription Factor (Internal Marker) (AID 2282949).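 Note: background control marker of the multiplexed CIS panel rather than a real target.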 The following applies: HepG2 Attagene cis-factorial M32 reporter, mRNA; actives raise or lower the signal. Summed up:
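HepG2 transfectants (cis-regulated reporter transcription units) dosed 24 h. Reporter mRNA by RT-PCR plus CE, analysed as gain or loss relative to DMSO.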

Assay [10] can be described thus: ATG_PXRE_CIS: Attagene CIS-FACTORIAL HepG2 Assay for human Pregnane X Receptor Element (PXRE) (AID 2282957). The following applies: HepG2 Attagene CIS-FACTORIAL PXRE reporter, mRNA; actives raise or lower the signal. The method in brief:
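Bidirectional activity, baselined to DMSO, derived from reporter mRNA fluorescence (RT-PCR plus capillary electrophoresis) in HepG2 cells bearing cis-promoter reporter units, 24 h exposure.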

A short description of assay [11]: ATG_Sox_CIS: Attagene CIS-FACTORIAL HepG2 Assay for human SRY-box transcription factor (SOX) (AID 2282960). The following applies: HepG2 Attagene cis-factorial SOX reporter, mRNA; actives raise or lower the signal. The method in brief:
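HepG2, cis reporter units, 24 h exposure. Reporter mRNA: RT-PCR → FAM labelling → HpaI → CE fluorescence. Bidirectional fit vs DMSO.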

For assay [12], the target named is Transcription factor Sp1 (Homo sapiens) (UniProt P08047). The experiment in a line: ATG_Sp1_CIS: Attagene CIS-FACTORIAL HepG2 Assay for human Specificity Protein 1 (Sp1) (AID 2282961). The following applies: HepG2 Sp1 cis-reporter transcription, actives raise or lower the signal. Summed up:
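Liver-derived HepG2 cells, cis-element reporter library, 24 h treatment; RNA isolated, cDNA amplified with reporter-specific primers, FAM-labeled fragments sized on capillary analyzer. DMSO baseline, bidirectional curve fit.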

Assay [13] has as its target Signal transducer and activator of transcription 3 (Homo sapiens) (UniProt P40763). Put plainly: ATG_STAT3_CIS: Attagene CIS-FACTORIAL HepG2 Assay for human Signal Transducer and Activator of Transcription 3 (STAT3) (AID 2282963). The following applies: HepG2, Attagene cis-factorial STAT3 reporter transcription; actives raise or lower the signal. The method in brief:
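Fluorescence intensity of 6-FAM-labelled reporter fragments, separated by capillary electrophoresis after RT-PCR, gave the signal. Cells were HepG2 transfected with cis-element reporter units and treated 24 h; fitting was bidirectional relative to DMSO.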

A short description of assay [14]: ATG_TA_CIS: Attagene CIS-FACTORIAL HepG2 Assay for human TA Basal Promoter (AID 2282964). Conditions: HepG2 Attagene CIS-factorial TA basal promoter reporter; actives raise or lower the signal. Summed up:
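Background internal-marker endpoint from a 52-component HepG2 cis-reporter panel. Cells treated 24 h; reporter transcripts quantified via RT-PCR and CE fluorescence against DMSO baseline.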

Assay [15] in a line: ATG_TCF_b_cat_CIS: Attagene CIS-FACTORIAL HepG2 Assay for human T-Cell-Factor with beta-catenin (TCF/b-cat) (AID 2282965). Conditions: HepG2 TCF/beta-catenin cis-reporter transcription, actives raise or lower the signal. Summed up: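 HepG2 cells transiently transfected with cis-promoter-driven multiplexed reporter units; reporter mRNA measured 24 h after dosing by RT-PCR, FAM labelling, HpaI digestion and capillary electrophoresis. Bidirectional fitting relative to DMSO baseline.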

Assay [16] can be described thus: ATG_TAL_CIS: Attagene CIS-FACTORIAL HepG2 Assay for human TAL Basal Promoter (AID 2282966).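 Note: background control endpoint measuring basal TAL promoter reporter mRNA not a specific factor.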 Conditions: HepG2 Attagene cis-factorial TAL promoter reporter; actives raise or lower the signal. The method in brief:
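Human hepatoma HepG2 cells, transfected with promoter-regulated reporter units, were treated 24 h. Reporter transcript levels, measured through RT-PCR and capillary electrophoresis, were fitted for gain or loss relative to DMSO.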

The target of assay [17] is X-box-binding protein 1 (Homo sapiens) (UniProt P17861). The experiment in a line: ATG_Xbp1_CIS: Attagene CIS-FACTORIAL HepG2 Assay for human X-box Binding Protein 1 (XBP1) (AID 2282972). The following applies: HepG2 XBP1 cis-element reporter, Attagene multiplex; actives raise or lower the signal. The method in brief:
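Reporter transcripts were quantified by RT-PCR with fluorescent primer extension and capillary electrophoresis after 24 h chemical exposure. Cells: transiently transfected HepG2 carrying cis-regulated reporter constructs; data fitted bidirectionally relative to DMSO.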

Assay [18] addresses Transcriptional activator Myb (Homo sapiens) (UniProt P10242). Put plainly: ATG_Myb_CIS: Attagene CIS-FACTORIAL HepG2 Assay for human Myeloblastosis (Myb) Proto-Oncogene Transcription Factor (AID 2282986). Conditions: HepG2 Attagene CIS-FACTORIAL Myb reporter transcription; actives raise or lower the signal. The method in brief:
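After 24 h of compound dosing, total RNA from transfected HepG2 cells is reverse-transcribed and the reporter sequences amplified, labeled and separated by capillary electrophoresis. Values come from bidirectional fitting against DMSO.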

Assay [19] deals with Myc proto-oncogene protein (Homo sapiens) (UniProt P01106). The experiment in a line: ATG_Myc_CIS: Attagene CIS-FACTORIAL HepG2 Assay for human Myelocytomatosis (Myc) Proto-Oncogene Transcription Factor (AID 2282990). Conditions: HepG2, Attagene cis-reporter transcription factor activity; actives raise or lower the signal. The method in brief: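 Transiently transfected HepG2 cells bearing cis-promoter reporter units for endogenous transcription factors; 24 h exposure. Reporter mRNA measured by RT-PCR, 6-FAM primer extension, HpaI cut and capillary electrophoresis; bidirectional fit relative to DMSO.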
Chain of Myc proto-oncogene protein (Homo sapiens) (P01106 whole entry, looked up): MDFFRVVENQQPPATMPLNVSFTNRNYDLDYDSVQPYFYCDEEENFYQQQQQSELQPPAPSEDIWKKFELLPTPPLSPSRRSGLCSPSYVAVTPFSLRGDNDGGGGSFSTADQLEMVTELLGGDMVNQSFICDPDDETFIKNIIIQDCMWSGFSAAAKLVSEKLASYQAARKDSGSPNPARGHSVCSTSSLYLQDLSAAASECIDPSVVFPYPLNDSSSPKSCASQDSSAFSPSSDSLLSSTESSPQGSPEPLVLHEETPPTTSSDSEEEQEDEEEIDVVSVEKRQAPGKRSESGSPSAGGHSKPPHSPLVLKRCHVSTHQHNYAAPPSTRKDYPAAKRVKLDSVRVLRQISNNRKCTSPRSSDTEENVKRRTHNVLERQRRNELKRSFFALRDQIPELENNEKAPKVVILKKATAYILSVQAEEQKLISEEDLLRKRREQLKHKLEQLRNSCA

Assay [20] in a line: ATG_Oct_MLP_CIS: Attagene CIS-FACTORIAL HepG2 Assay for human Octamer-Binding Transcription Factor (Oct) (AID 2282993). Conditions: HepG2 Attagene cis-factorial Oct reporter, mRNA; actives raise or lower the signal. Summed up: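 Using HepG2 cells bearing transfected cis-reporter constructs, mRNA induction was read after 24 h by fluorescent RT-PCR and capillary electrophoresis, with DMSO defining baseline for gain- or loss-of-signal fits.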

Chain of Signal transducer and activator of transcription 3 (Homo sapiens) (P40763 whole entry, looked up, the tested form may be a part): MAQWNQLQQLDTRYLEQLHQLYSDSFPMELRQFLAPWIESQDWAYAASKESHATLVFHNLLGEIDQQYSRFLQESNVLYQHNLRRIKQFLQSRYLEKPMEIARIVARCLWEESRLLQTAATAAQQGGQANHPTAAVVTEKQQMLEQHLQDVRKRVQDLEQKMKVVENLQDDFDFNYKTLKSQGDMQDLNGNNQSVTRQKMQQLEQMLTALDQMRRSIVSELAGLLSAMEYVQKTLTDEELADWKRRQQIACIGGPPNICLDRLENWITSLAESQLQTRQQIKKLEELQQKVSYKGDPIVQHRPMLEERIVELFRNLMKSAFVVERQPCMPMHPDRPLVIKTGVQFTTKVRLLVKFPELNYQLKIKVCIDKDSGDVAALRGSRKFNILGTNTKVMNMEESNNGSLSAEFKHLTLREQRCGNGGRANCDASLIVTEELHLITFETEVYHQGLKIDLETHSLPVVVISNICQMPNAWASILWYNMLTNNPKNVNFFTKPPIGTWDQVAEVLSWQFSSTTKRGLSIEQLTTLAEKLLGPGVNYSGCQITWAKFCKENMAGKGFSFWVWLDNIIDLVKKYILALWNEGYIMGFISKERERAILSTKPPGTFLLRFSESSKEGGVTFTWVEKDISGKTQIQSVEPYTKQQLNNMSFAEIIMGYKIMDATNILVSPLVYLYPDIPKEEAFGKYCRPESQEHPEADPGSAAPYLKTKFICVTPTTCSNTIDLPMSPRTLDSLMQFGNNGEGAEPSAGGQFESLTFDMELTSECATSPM
Chain of Transcription factor Sp1 (Homo sapiens) (P08047 whole entry, looked up, the tested form may be a part): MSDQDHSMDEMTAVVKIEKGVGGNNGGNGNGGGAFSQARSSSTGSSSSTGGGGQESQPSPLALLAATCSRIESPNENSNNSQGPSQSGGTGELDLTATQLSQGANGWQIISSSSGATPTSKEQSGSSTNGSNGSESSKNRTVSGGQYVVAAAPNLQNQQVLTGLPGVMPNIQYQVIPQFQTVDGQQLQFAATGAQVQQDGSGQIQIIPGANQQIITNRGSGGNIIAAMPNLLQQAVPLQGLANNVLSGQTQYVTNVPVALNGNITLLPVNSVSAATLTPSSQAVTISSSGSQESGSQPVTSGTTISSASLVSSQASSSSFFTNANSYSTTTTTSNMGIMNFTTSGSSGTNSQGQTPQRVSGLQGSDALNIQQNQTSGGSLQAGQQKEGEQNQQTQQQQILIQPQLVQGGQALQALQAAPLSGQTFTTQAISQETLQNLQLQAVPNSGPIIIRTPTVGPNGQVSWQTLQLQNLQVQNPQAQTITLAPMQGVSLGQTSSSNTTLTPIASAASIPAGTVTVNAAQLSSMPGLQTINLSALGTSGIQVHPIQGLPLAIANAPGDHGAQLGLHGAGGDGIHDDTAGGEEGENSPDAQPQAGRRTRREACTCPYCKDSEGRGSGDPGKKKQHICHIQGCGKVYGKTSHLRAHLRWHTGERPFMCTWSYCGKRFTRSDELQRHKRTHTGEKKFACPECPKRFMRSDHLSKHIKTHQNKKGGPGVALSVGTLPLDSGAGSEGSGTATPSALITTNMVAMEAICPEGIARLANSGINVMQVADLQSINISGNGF
Chain of Transcriptional activator Myb (Homo sapiens) (P10242 whole entry, looked up): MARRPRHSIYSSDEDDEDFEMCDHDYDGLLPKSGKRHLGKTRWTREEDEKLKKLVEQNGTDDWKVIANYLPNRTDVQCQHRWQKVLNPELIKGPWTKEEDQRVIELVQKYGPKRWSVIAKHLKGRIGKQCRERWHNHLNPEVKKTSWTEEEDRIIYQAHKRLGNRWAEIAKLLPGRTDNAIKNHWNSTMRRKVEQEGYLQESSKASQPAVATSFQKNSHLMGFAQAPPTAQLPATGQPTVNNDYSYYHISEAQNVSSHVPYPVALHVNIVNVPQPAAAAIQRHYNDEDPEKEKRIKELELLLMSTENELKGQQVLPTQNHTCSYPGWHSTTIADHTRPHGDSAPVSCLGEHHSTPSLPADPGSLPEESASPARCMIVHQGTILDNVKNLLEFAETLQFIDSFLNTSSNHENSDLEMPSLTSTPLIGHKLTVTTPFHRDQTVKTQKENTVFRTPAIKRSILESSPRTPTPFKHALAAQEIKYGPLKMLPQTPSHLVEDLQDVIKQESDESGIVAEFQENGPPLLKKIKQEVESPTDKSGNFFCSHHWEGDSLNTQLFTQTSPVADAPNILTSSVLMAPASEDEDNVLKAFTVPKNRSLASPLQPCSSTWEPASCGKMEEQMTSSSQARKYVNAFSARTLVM
Chain of CCAAT/enhancer-binding protein beta (Homo sapiens) (P17676 whole entry, looked up): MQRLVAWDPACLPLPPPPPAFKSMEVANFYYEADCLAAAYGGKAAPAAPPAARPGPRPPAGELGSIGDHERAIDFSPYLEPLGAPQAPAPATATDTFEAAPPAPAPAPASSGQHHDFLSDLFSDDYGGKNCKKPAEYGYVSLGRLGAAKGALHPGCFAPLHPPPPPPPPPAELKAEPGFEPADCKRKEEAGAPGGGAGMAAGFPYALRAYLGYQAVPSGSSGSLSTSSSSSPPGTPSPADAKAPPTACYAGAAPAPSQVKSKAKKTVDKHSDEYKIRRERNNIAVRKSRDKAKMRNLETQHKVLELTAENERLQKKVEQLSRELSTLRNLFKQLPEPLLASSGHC
Chain of X-box-binding protein 1 (Homo sapiens) (P17861 whole entry, looked up): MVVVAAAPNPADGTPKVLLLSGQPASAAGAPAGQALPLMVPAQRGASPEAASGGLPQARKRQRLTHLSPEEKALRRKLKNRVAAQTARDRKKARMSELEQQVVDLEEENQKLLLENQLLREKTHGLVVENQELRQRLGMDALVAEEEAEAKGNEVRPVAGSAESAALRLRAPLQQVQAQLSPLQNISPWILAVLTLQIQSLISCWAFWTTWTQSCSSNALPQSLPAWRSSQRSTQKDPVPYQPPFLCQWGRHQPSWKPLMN
Chain of Transcription factor E2F1 (Homo sapiens) (Q01094 whole entry, looked up): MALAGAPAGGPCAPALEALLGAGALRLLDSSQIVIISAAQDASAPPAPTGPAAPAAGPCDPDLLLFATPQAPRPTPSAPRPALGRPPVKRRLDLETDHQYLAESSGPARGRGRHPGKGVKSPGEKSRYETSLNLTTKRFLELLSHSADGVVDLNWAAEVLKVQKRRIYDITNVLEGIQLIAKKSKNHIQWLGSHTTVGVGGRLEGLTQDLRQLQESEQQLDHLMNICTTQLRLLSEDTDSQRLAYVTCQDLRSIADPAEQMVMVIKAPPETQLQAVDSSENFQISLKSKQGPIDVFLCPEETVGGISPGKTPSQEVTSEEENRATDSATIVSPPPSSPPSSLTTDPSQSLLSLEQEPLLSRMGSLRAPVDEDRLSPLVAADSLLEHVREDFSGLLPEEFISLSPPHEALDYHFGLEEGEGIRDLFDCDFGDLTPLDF

With `O=c1c2ccccc2c(=O)c2c1cc(Cl)c1[nH]c3c([nH]c12)c(Cl)cc1c(=O)c2ccccc2c(=O)c13`, the result in [1], in [2], in assay [3], in [4], in assay [5] and in [6] was inactive. For the same compound, the result in assay [7], in [8], in [9], in assay [11], in [12] and in [13] was inactive. For the same compound, the outcome in [14], in assay [15], in [16], in assay [17], in assay [18] and in assay [19] was inactive. For the same compound, the compound was classed as inactive in assay [20]. For the same compound, in [10], the AC50 is 11.2 µM (active).

As for `Cc1ccc(OP(=O)(Oc2ccc(C)cc2)Oc2ccc(C)cc2)cc1` (tested in a mixture with another compound), the result in [1], in assay [3], in assay [4], in assay [5], in [6] and in assay [7] was inactive. Moreover, the compound was classed as inactive in assay [9], in [11], in assay [12], in assay [13], in assay [14] and in assay [15]. For the same compound, the result in assay [16], in assay [17], in assay [18], in [19] and in assay [20] was inactive. Also, the AC50 in assay [2] is 9.36 µM (active); in assay [8], 100 µM (active); in assay [10], 0.519 µM (active).

For the compound `Cc1ccccc1CCl`, the outcome in assay [1], in assay [2], in assay [3], in [4], in assay [5] and in assay [6] was inactive. The result in [7], in [8], in [9], in assay [10], in assay [11] and in assay [12] was inactive. Further, the call in assay [13], in [14], in assay [15], in [16], in [17] and in [18] was inactive. Also, the compound was called inactive in [19] and in [20].
